Compounds with a hit are over-represented: about 4.3% of the library has one in this group of screens.
MITF TRPM1 HTS = activators of MITF-driven TRPM1 promoter reporter, primary screen, cell-based, SK-MEL-5, luciferase, single point; SK-MEL-5 TRPM1-promoter luciferase, 24 h; % of positive control, neutral wells = 0; activation, % at 12.5 µM; 300,000 compounds, 0.75% hits;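 active = mean activation of at least 80% with every replicate also reaching 80%; inconclusive = mean reaches 80% but some replicate falls short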;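 note: 0% = neutral control wells and 100% = parthenolide positive control wells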
Wnt bcat act = Wnt/beta-catenin pathway activators, primary screen, cell-based, plate reader, single point | Wnt/beta-catenin reporter cell assay, activator | activation, % at 9.35 µM | 300,000 compounds, 1.2% hits; in the data active = activation above about 30%, passing the limit was not always enough; inconclusive = no clear call, values can overlap the other calls;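 note: 0% = neutral control wells and 100% = positive control wells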
MLL AF4-AF9 inh = inhibitors of AF4 peptide binding to AF9, primary screen, biochemical, AlphaScreen, biotin-AF4 peptide, FLAG-AF9, single point. Protein AF-9 (Homo sapiens), P42568. inhibition, % at 10 µM. 350,000 compounds, 0.47% hits. AID 651704, 2012;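 active = every replicate reaching a set inhibition limit, whatever the replicate mean, cut at about 25% in these data; inconclusive = mean inhibition reaches that limit but some replicates miss it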;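 note: 0% = plate neutral control median and 100% = total signal loss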
Target sequence (P42568 whole entry, looked up): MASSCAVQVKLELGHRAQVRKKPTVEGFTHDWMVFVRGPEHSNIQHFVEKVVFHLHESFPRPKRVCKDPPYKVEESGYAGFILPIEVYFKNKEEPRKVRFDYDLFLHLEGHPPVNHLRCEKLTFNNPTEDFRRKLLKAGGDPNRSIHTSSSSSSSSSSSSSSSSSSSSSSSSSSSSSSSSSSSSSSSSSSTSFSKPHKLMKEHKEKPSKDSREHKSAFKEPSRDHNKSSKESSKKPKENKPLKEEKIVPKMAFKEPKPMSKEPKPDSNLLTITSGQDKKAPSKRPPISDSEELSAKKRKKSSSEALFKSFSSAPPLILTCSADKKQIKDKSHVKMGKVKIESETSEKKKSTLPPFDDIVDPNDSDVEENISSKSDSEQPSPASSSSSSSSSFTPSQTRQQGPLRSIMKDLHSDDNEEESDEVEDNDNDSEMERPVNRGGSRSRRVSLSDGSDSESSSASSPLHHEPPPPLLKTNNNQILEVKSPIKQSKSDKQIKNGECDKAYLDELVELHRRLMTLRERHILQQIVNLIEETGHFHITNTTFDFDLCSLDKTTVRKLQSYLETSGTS
esBAF inh = Bmi1 luciferase reporter increase in mESCs, primary screen, esBAF inhibitor project, mouse ES cells, Bmi1 luciferase knock-in, single point. 24 h; 100% = twice the neutral-well signal. reporter increase, % at 12.5 µM. 350,000 compounds, 2% hits. AID 602393, 2012; in the data active = activation above about 40%; inconclusive = no clear call, values can overlap the other calls;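 note: 0% = median of the plate's neutral control wells and 100% = double that signal; a rise in the Bmi1 reporter signal indicates esBAF inhibition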
SMARCA2 act = SMARCA2 (BRM) function activators, primary screen, cell-based, luminescence, high throughput. MG213 cells, MMTV-luciferase reporter, dexamethasone, overnight. activation, % at 9.1 µM. 370,000 compounds, 1% hits; in the data active = activation above about 7.8%;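 note: 0% = vehicle wells and 100% = reference activator wells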
FGF22 binding = binders of human FGF22 protein, primary screen, FGF22 synaptogenesis inhibitor project, biophysical, thermal shift, single point; activity (Tm shift, normalised), % at 9.99 µM; recombinant FGF22 thermal shift, SYPRO orange fluorescence; percent of sucrose octasulfate shift, DMSO zero; 340,000 compounds, 1.5% hits; AID 651658, 2012; Fibroblast growth factor 22 (Homo sapiens), Q9HCT0;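 active = mean Tm shift, scaled 0 neutral to 100 positive control, at about 1.3% or above, every replicate too, limit read from the data; inconclusive = no clear call, values can overlap the other calls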
SMARCA2 conf = SMARCA2 (BRM) function activators, confirmation, cell-based, luminescence, triplicate | shares compounds with SMARCA2 act | MG213 cells, MMTV-luciferase with dexamethasone, overnight; MG213 cells expressing E1A, Rb sequestered; DMSO wells 0%, reference activator 100% | activation, % at 9.1 µM | 3,500 compounds, 30% hits;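 active = activation above its plate's cutoff, the mean activation of tested wells plus 3 SD, cut at about 7.9% in these data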
GAL4-VP16 Luc = GAL4-VP16 luciferase reporter activation, counter-screen for SMARCA2 (BRM) activator project, cell-based, pG5luc, luminescence, high throughput | 3,500 compounds, 41% hits | HEK293 GAL4-VP16 pG5luc reporter; scaled: DMSO wells 0%, SAHA wells 100% | activation, % at 9.1 µM | shares compounds with SMARCA2 act | AID 686939, 2013;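 active = activation above the solvent-only control well mean plus 3 SD, averaged across control plates, cut at about 5.2% in these data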
The depositor's hits bear a star; ? = inconclusive; · = not tested or not shown.

SMILES	MITF TRPM1 HTS	Wnt bcat act	MLL AF4-AF9 inh	esBAF inh	SMARCA2 act	FGF22 binding	SMARCA2 conf	GAL4-VP16 Luc
O=C(Nc1cccc(S(=O)(=O)N2CCOCC2)c1)c1cnn2c(C(F)F)cc(-c3ccccc3)nc12	11	-1	-3	·	-4	1	·	·
C[C@H](CO)N1C[C@H](C)[C@@H](CN(C)C(=O)Cc2cccnc2)Oc2cc(C#CC3(O)CCCC3)ccc2S1(=O)=O	·	·	1	-3	·	0	·	·
Cc1cc(Cl)c2oc(C(=O)NCCC3CCCCO3)c(C)c2c1 (stereo not drawn)	95*	25	-2	?	8.9*	0	3	5
CC(C)C(Cl)=NOC(=O)Nc1ccc(F)cc1	·	-4	4	·	43*	1	-15	2
CC(C)(C)OC(=O)N1CCC(CNC(=O)c2ccccc2)CC1	·	3	-1	·	8.8*	0	-1	1
CS(=O)(=O)c1ccc(C(=O)OCC(=O)NCc2cccs2)cc1[N+](=O)[O-]	-84	-24	0	12	12*	0	-14	2
C[C@@H]1CN([C@H](C)CO)C(=O)c2cc(-c3ccncc3)cnc2O[C@H]1CN(C)C(=O)C1CC1	·	·	·	-3	·	·	·	·
CCCNC(=O)N1CC2(CN(S(=O)(=O)CC)C2)c2c([nH]c3cc(OC)ccc23)[C@@H]1CO	·	·	-4	·	·	0	·	·
O=C(c1ccccc1)c1ccc(N2CCOCC2)cc1	72	23	-3	·	0	0	·	·
Cc1ccc2c(c1)N(CC(=O)NCC(C)c1ccccc1)C(=O)c1cccnc1O2 (stereo not drawn)	7	-1	0	28	12*	0	-3	0
CC(=O)Nc1ncc(Cc2cccc(Cl)c2)s1	10	8	-6	·	2	0	·	·
CSc1ncccc1C(=O)OCC(=O)NC1CCCC1	8	-7	0	10	8.6*	0	-1	0
COc1ccc(Cc2c(C(C)(C)C)nc3ccc(Br)cn23)c(C)c1	·	-1	-3	-1	1	0	·	·
C/C(=N\Nc1nccnc1Cl)c1ccc(Br)cc1	20	4	2	20	2	0	·	·
O=C(c1ccco1)N1CCN(Cc2c(F)cccc2Cl)CC1	·	12	1	45*	8.8*	0	7	7.9*
COc1ccc(S(=O)(=O)N(C)C[C@H]2Oc3ccc(NS(=O)(=O)c4ccccc4)cc3C(=O)N([C@H](C)CO)C[C@H]2C)cc1	·	·	·	2	·	-1	·	·
COc1ccc(-c2noc(-c3ccccc3C(=O)Nc3cccc(OC)c3)n2)cc1	13	0	·	12	3	·	·	·
C[C@@H]1CN([C@@H](C)CO)C(=O)Cc2cc(NC(=O)NC3CCCCC3)ccc2O[C@H]1CN(C)Cc1ccccc1	·	·	9	6	·	0	·	·
Cc1ccc(CSc2nnc(-c3ccncc3)n2N)cc1	·	1	0	·	8.8*	0	-1	0
COc1ccccc1C#Cc1ccc2c(c1)[C@@H]1[C@@H](CCN1C(=O)Cc1ccccc1)[C@H](CO)N2	·	·	4	·	·	·	·	·
CCn1c(C)cc(C(=O)COC(=O)c2cccnc2SC)c1C	27	17	-2	53*	11*	0	8.0*	8.5*
Cc1cc(C(=O)COC(=O)c2ccc([N+](=O)[O-])o2)c(C)n1CC1CCCO1 (stereo not drawn)	17	3	-3	-18	8.5*	0	1	1
O=C(Cn1cc(C(F)(F)F)ccc1=O)N1CCc2ccccc2C1	-5	0	-2	-2	8.0*	0	4	1
CC(=O)Nc1nc(=O)c2ccccc2s1	-3	2	-37	6	8.3*	0	1	2

Assay outcomes as filed in PubChem BioAssay.
